Screening results: PubChem, National Center for Advancing Translational Sciences (NCATS)
GAA glycogen mod = GAA glycogen-cleavage inhibition or activation. P10253. recombinant GAA, glycogen substrate, Amplex Red glucose oxidase fluorescence. Potency, µM (series often up to 76.4 µM), for the others: at the highest dose activity change, negative = inhibition, actives largely listed as inhibitors. actives 0.38% (n = 300,000);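 also: 0% = full enzyme reaction and -100% = no-enzyme basal signal; the screen sought inhibitors and activators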
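qHTS, 1536-well; enzyme 4 nM final; cpd up to 77 uM; substrate bovine liver glycogen 30 ug; 50 mM citrate/phosphate pH 5.0, 0.01% Tween-20; 37 C, 40 min; Amplex Red detection 45 min RT; Hill fit → AC50.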
N370S GC = inhibitors or activators of N370S glucocerebrosidase for Gaucher disease. actives 0.092% (n = 330,000). AID 2101. P04062. N370S GC spleen homogenate, 4MU-glucoside fluorescence. Potency, µM (top dose mostly 59.4 µM), for the others: top-dose activity change, negative = inhibition, most hits filed as inhibitors;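 also: 0% = full enzyme activity and -100% = no enzyme basal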
GAA inh = blocks human lysosomal alpha-glucosidase. purified human GAA, 4-MU-alpha-glucoside fluorescence. Potency, µM (series often up to 76.9 µM), inactives show at the highest dose activity change, negative = inhibition, most hits filed as inhibitors. actives 0.005% (n = 200,000). AID 1466;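 also: plate controls were uninhibited enzyme wells for no effect and no-enzyme background for full effect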
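AC50 values come from Hill fits of compound titrations (up to 77 uM) against 4 nM human enzyme. Substrate 4-methylumbelliferyl-alpha-D-pyranoside at 400 uM, pH 5.0 citrate buffer, 20 min room temperature; fluorescence Ex 365/Em 440 after alkaline stop.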
Lamin A splicing = changes lamin A minigene splicing in HeLa cells; HeLa LMNA splicing GFP/RFP minigene ratio, 48 h; actives 0.01% (n = 200,000); Potency, µM (titrated, usually from 46.1 µM), for the others: at the top dose ratio change, negative = inhibition, most hits filed as inhibitors; AID 1487; active = well fitted inhibition curve with a large enough effect in the signal ratio, with a control signal flat, not every such curve was filed as active; inconclusive = small, poorly fitted or top-dose-only effect, or effect the other way, or a change in a side signal; the % refers to the signal ratio
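S3 HeLa cells stably expressing lamin A-EGFP splicing minigene plus DsRed2, 600 cells/well, 48 h compound exposure at 37C. Laser-scanning cytometry; analysed as GFP (500-530 nm)/RFP (575-640 nm) total intensity ratio; 0.5% DMSO vehicle.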
GAA spleen mod = inhibitors or activators of human alpha-glucosidase in spleen homogenate. P10253. human spleen homogenate, 4-MU-alpha-glucoside fluorescence. Potency, µM (highest dose often 79.9 µM), inactives show top-dose activity change, negative = inhibition, actives largely listed as inhibitors. actives 0.006% (n = 240,000);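 also: 0% = enzyme with vehicle and -100% = no enzyme basal signal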
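Enzyme source: human spleen homogenate, 1 ug/well. Buffer 50 mM citric acid/K phosphate pH 5.0, 0.01% Tween-20. 4-MU-alpha-glucoside 1 mM; 37 C x 40 min; NaOH/glycine stop; fluorescence.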
An asterisk follows results filed as active; u = inconclusive; x = no result given; [ ] = another dose, or the depositor's remark. In the library only some 0.41% were active in any assay of this set; here they are far more common. Unless noted, calls follow the shape of the dose curve; as a rule, active = well fitted curve in the direction sought with a large enough effect; inconclusive = small, poorly fitted or top-dose-only effect, or another doubt; inactive = no such curve, though single readings can be large; an effect the other way counts as inactive or inconclusive. Unless noted, % is scaled to controls: 0 for no effect and ±100 for the full control effect; potency is read from the fitted curve at half-maximal effect.

SMILES | GAA glycogen mod | N370S GC | GAA inh | Lamin A splicing | GAA spleen mod
C#CCOCCOCCOCCNc1nc(N2CCN(C(=O)CCCCCCCCCCNC(=O)[C@H](CCC(=O)O)n3cc(CCCCCN)nn3)CC2)nc(N2CCN(C(=O)CCCCCCCCCCNC(=O)[C@@H]([C@H](C)O)n3cc(C)nn3)CC2)n1 | x | -20.7% | x | x | x
CCOC(=O)/C(C#N)=C\c1ccc(N2CCN(C/C=C/c3ccccc3)CC2)cc1 | -8.0% | 15.8µM* | -14.6% | -10.7% | 1.7%
O=C(N/N=C/c1ccc(-c2ccccc2Cl)o1)c1ccccc1 | 5.4% | -10.6% | -4.8% | x | 2.9%
COc1ccc2c(c1OC)C(=O)OC2CC(=O)c1ccc(O)cc1 (centres undefined) | 7.0% | 6.2%[2.35 µM] | -12.5% | 4.0% | -27.9%
COc1ccc(C)cc1NC(=O)C1CCN(S(=O)(=O)c2ccccc2)CC1 | -15.0%[76.3 µM] | 0.9% | x | x | x
CCCCc1cc(=O)oc2cc(OCC(=O)NCCN3CCOCC3)c(Cl)cc12 | 1.5%[76.3 µM] | -4.4% | x | x | x
CCOC(=O)c1c(/N=C/c2ccc(OC)cc2O)sc2c1CCN(C)C2 | 7.4% | -6.8% | x | x | -1.5%
O=C(CCSc1ccc(Cl)cc1)N1CCN(c2ccc(O)cc2)CC1 | 17.8µM* | -25.8% | x | x | 7.8%
COc1ccc(C(=O)COC(=O)CN2CC(=O)Oc3ccccc32)cc1Br | 3.14µM* | -1.8% | 5.9% | 9.3% | -4.5%
Cn1c(SCC(=O)c2ccc(O)c(O)c2)nnc1-c1ccccc1 | 1.78µM* | -8.8% | x | x | x
O=C(c1ccccc1)N1CCN(c2ccc(NCc3ccc4c(c3)OCO4)cc2)CC1 | 28.2µM* | -1.8% | -3.6% | u | -1.0%
CC(C)(C)c1ccc(O)c(N)c1 | u | 23.9% | -2.0% | 2.4% | -5.5%
Cc1sc(NC(=O)c2ccccc2)c(C(c2ccccn2)N2CCN(CCO)CC2)c1C (centres undefined) | -9.6% | 10.7% | -0.8% | u | -1.1%
O=C(NCCN1CCOCC1)c1ccc(/C=C2\Sc3ccccc3N(Cc3ccccc3F)C2=O)cc1 | 2.5%[76.3 µM] | 1µM* | x | x | x
COC(=O)c1c(NC(C)=O)c2c3c(sc2n1Cc1cc(C)ccc1C)CCCC3 | -1.0%[76.3 µM] | x | x | 8.0%[46 µM] | x
C[C@@H]1O[C@@H](OC[C@H]2O[C@@H](Oc3c(-c4ccc(O)c(O)c4)oc4cc(O)cc(O)c4c3=O)[C@H](O)[C@@H](O)[C@@H]2O)[C@H](O)[C@H](O)[C@H]1O | 3.16µM* | -1.4% | -1.6%[15.4 µM] | -2.1% | -3.6%
O=c1c(O[C@@H]2O[C@H](CO)[C@@H](O)[C@H](O)[C@H]2O)c(-c2ccc(O)c(O)c2)oc2cc(O)cc(O)c12 | 3.55µM* | -15.0% | -1.4%[15.4 µM] | x | -9.9%
Cc1ccccc1N(C(=O)c1ccccn1)C(C(=O)NCc1ccccc1)c1ccncc1 (centres undefined) | -6.2% | -3.0% | x | x | x
N#C/C(=C\c1cc(Cl)c(OCc2ccc(Cl)cc2)c(Cl)c1)C(N)=O | 1.2% | 4.1% | x | x | 1.2%
CCOC(=O)c1c(/N=C/c2ccc(C)cc2O)sc2c1CCC2 | 14.1µM* | -6.0% | 2.3% | -17.2% | -0.4%
Cc1cccc(-n2c3nc(=O)[nH]c(=O)c-3cc3cc([N+](=O)[O-])ccc32)c1 | 8.7% | -7.1% | -2.7% | u | -4.5%
O=C(CSc1ccc(-c2cccs2)nn1)Nc1cccc(F)c1 | 14.0%[76.3 µM] | x | x | x | x
O=S(=O)(N/N=C\c1ccc(-c2ccccc2Cl)o1)c1ccccc1 | 24.9µM* | 3.5% | 5.9% | u | 3.7%
O=S(=O)(NCc1ccco1)c1cccc(S(=O)(=O)N2CCOCC2)c1 | -1.9% | 0.0% | -4.8% | -5.6% | 1.1%
CCCc1cc(=O)[nH]c(Nc2cccc(Cl)c2Cl)n1 | -7.8%[76.3 µM] | x | x | x | x
SMILES | GAA glycogen mod | N370S GC | GAA inh | Lamin A splicing | GAA spleen mod
O=S(=O)(c1ccc(Br)s1)N1CCN(c2cccc(C(F)(F)F)c2)CC1 | -11.2%[76.3 µM] | x | x | x | x
CCCn1c(CNC(=O)c2ccc(F)cc2)nc2ccccc21 | 15.7%[76.3 µM] | x | x | x | x
COc1cc(Cl)ccc1NC(=O)COc1ccccc1C(=O)N1CCN(c2ccc(O)cc2)CC1 | 17.6µM* | 15.1% | 0.8% | u | 0.1%
Cc1ccc(C)c(-n2c3nc(=O)[nH]c(=O)c-3cc3cc([N+](=O)[O-])ccc32)c1 | 11.7% | -0.3% | -0.7% | 11.2µM* | -9.2%
Cc1cccc(N2CCN(C(=O)Cn3ncc4c3-c3cc(C)ccc3OC4)CC2C)c1 (centres undefined) | -8.5%[76.3 µM] | x | x | x | x
COc1ccc(OC)c(-c2nnc3n2N=C(c2c(OC)cccc2OC)CS3)c1 | x | 0.7% | x | x | 11.8%
O=c1c(O)c(-c2ccc(O)cc2O)oc2cc(O)cc(O)c12 | 3.16µM* | -10.3% | 0.0%[15.4 µM] | -2.2% | -10.5%
C=CCc1cccc(/C=N/NC(=O)CN2CCN(Cc3ccccc3)CC2)c1O | x | -1.0% | x | x | 2.0%
O=C(CSc1nc2ccccc2n1CCc1ccccc1)c1ccc(O)c(O)c1 | 3.98µM* | 2.4% | -4.5% | x | -15.5%
O=c1c(O[C@@H]2O[C@H](CO)[C@H](O)[C@H](O)[C@H]2O)c(-c2ccc(O)c(O)c2)oc2cc(O)cc(O)c12 | 6.31µM* | u | -6.5%[15.4 µM] | u | u
O=C1c2c(O)cc(O)cc2O[C@H](c2ccc(O)c(O)c2)[C@@H]1O | 3.16µM* | -19.3% | -5.6%[15.4 µM] | x | -3.6%
CCCn1c(CNc2ccccc2O)nc2ccccc21 | 12.5µM* | -5.3% | -8.8% | -15.3% | -2.8%
O=C1c2c(O)cc(O)cc2O[C@H](c2ccc(O)c(O)c2)[C@H]1O | u | -5.7% | -0.3%[15.4 µM] | x | -10.8%
CCOc1ccc(C(c2c(NC(=O)c3ccccc3)sc(C)c2C)N2CCN(C)CC2)cc1 (centres undefined) | -2.6% | 15.8µM* | u | u | 1.7%
COc1cccc(NS(=O)(=O)c2ccc3[nH]cc(C(=O)N4CCCC4)c(=O)c3c2)c1 | 28.2µM* | x | x | x | x
O=C(NCc1ccccc1)C(c1ccncc1)N(C(=O)c1ccccn1)c1ccccc1 (centres undefined) | 11.2µM* | -5.8% | x | x | x
CC(=O)N1CCN(c2ccc(NCc3ccc4c(c3)OCO4)cc2)CC1 | 22.2µM* | -22.8% | 8.3% | 26.2% | -7.3%
CN1c2ccccc2C(C)(C)C12C=Nc1c(cc(N3CCOCC3)c3ccccc13)O2 (centres undefined) | -21.8% | u | 5.2% | u | 3.4%
CN1c2ccccc2C(C)(C)C12C=Cc1cc(O)ccc1O2 (centres undefined) | 12.5µM* | 0.5% | -0.2% | u | -11.3%
Brc1ccc(-c2nc3ncccn3c2NC2CCCCC2)o1 | 25.1µM* | 9.7% | -8.3% | -2.5% | 5.3%
COc1cc(CNc2ccccc2SC)ccc1O | u | -0.7%[2.35 µM] | -3.9% | 10.2% | 0.5%
c1ccc(-c2ccc(N3CCCC4(CCNCC4)C3)cc2)cc1 | x | 15.8µM* | x | x | -3.3%
CC(C)NC(=O)CCC(=O)N1Cc2ccccc2Oc2ncccc21 | x | x | x | -0.2%[46 µM] | x
COc1cc(C)c(CC/C(C)=C/C=C/C(C)=O)c(C)c1C | x | 14.7% | x | x | 12.7%
